Out of some 5,500 compounds screened, about 2,000 (36%) were called active. Another 18% or so got no clear call; they are omitted. Cut-off read from the data, not from the text of the source: active = normalized growth mostly below about 0.91 (no sharp cut-off); inconclusive = no clear call, values can overlap the other calls; inactive = mostly above about 0.92. The list shows a part of the results.
Assay: chemical genetic growth profiling, strain panel (AID 1159580);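 note: tested at 20 µM; growth read once vehicle control cultures reached saturation at 30 °C; 1 = growth at the plate median or of vehicle wells; lower values mean less growth of the strain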
Conditions: growth OD

Measured: normalized growth

CCOC(=O)/C=C(\C)OP(=O)(OC)OC
inactive: S. cerevisiae deletion strains, locus YAL013W, strain DEP1, hits give low values 0.973 | S. cerevisiae deletion strains, locus YBR021W, strain FUR4, hits give low values 1.02 | S. cerevisiae deletion strains, locus YBR229C, strain ROT2, hits give low values 0.948 | S. cerevisiae deletion strains, locus YCL029C, strain bik1, hits give low values 0.989 | S. cerevisiae deletion strains, locus YDL035C, strain GPR1, hits give low values 0.981 | S. cerevisiae deletion strains, locus YDL074C, strain BRE1, hits give low values 0.937 | S. cerevisiae deletion strains, locus YDL101C, strain DUN1, hits give low values 0.967 | S. cerevisiae deletion strains, locus YDL134C, strain PPH21, hits give low values 0.989 | S. cerevisiae deletion strains, locus YDL185W, strain tfp1, hits give low values 0.983 | S. cerevisiae deletion strains, locus YDL192W, strain arf1, hits give low values 0.992 | S. cerevisiae deletion strains, locus YDR101C, strain arx1, hits give low values 1 | S. cerevisiae deletion strains, locus YDR150W, strain NUM1, hits give low values 0.989 | S. cerevisiae deletion strains, locus YDR162C, strain NBP2, hits give low values 0.982 | S. cerevisiae deletion strains, locus YDR318W, strain mcm21, hits give low values 0.987 | S. cerevisiae deletion strains, locus YDR388W, hits give low values 1.01 | S. cerevisiae deletion strains, locus YDR502C, strain sam2, hits give low values 0.996 | S. cerevisiae deletion strains, locus YEL061C, strain CIN8, hits give low values 0.99 | S. cerevisiae deletion strains, locus YER110C, hits give low values 0.992 | S. cerevisiae deletion strains, locus YER155C, strain BEM2, hits give low values 0.984 | S. cerevisiae deletion strains, locus YER167W, strain BCK2, hits give low values 0.988 | S. cerevisiae deletion strains, locus YGL078C, strain dbp3, hits give low values 1.01 | S. cerevisiae deletion strains, locus YGL086W, strain mad1, hits give low values 0.993 | S. cerevisiae deletion strains, locus YGL248W, strain PDE1, hits give low values 0.977 | S. cerevisiae deletion strains, locus YGR078C, strain PAC10, hits give low values 0.983 | S. cerevisiae deletion strains, locus YGR135W, strain pre9, hits give low values 0.988 | S. cerevisiae deletion strains, locus YGR229C, strain SMI1, hits give low values 0.984 | S. cerevisiae deletion strains, locus YGR252W, strain gcn5, hits give low values 0.998 | S. cerevisiae deletion strains, locus YHR030C, strain SLT2, hits give low values 0.99 | S. cerevisiae deletion strains, locus YHR079C, strain IRE1 (second series), hits give low values 1 | S. cerevisiae deletion strains, locus YHR094C, strain hxt1, hits give low values 1.01 | S. cerevisiae deletion strains, locus YHR129C, strain ARP1, hits give low values 0.974 | S. cerevisiae deletion strains, locus YHR200W, strain rpn10, hits give low values 0.994 | S. cerevisiae deletion strains, locus YIL066C, strain RNR3, hits give low values 0.985 | S. cerevisiae deletion strains, locus YIL073C, strain SPO22, hits give low values 1.03 | S. cerevisiae deletion strains, locus YIL125W, strain kgd1, hits give low values 0.993 | S. cerevisiae deletion strains, locus YIR030C, strain dcg1, hits give low values 0.996 | S. cerevisiae deletion strains, locus YJL095W, strain BCK1, hits give low values 0.994 | S. cerevisiae deletion strains, locus YJL134W, strain LCB3, hits give low values 0.987 | S. cerevisiae deletion strains, locus YJL168C, strain set2, hits give low values 0.991 | S. cerevisiae deletion strains, locus YJL187C, strain SWE1 (second series), hits give low values 0.983 | S. cerevisiae deletion strains, locus YJR043C, strain POL32, hits give low values 0.985 | S. cerevisiae deletion strains, locus YJR075W, strain HOC1, hits give low values 0.983 | S. cerevisiae deletion strains, locus YKL009W, strain mrt4, hits give low values 0.947 | S. cerevisiae deletion strains, locus YKL068W, hits give low values 0.998 | S. cerevisiae deletion strains, locus YKL085W, strain MDH1 (second series), hits give low values 0.989 | S. cerevisiae deletion strains, locus YKL085W, strain MDH1, hits give low values 0.989 | S. cerevisiae deletion strains, locus YKL190W, strain CNB1, hits give low values 0.995 | S. cerevisiae deletion strains, locus YKR001C, strain vps1, hits give low values 1 | S. cerevisiae deletion strains, locus YLR039C, strain RIC1, hits give low values 0.976 | S. cerevisiae deletion strains, locus YLR058C, strain SHM2, hits give low values 0.981 | S. cerevisiae deletion strains, locus YLR102C, strain apc9, hits give low values 0.993 | S. cerevisiae deletion strains, locus YLR262C, strain YPT6, hits give low values 0.977 | S. cerevisiae deletion strains, locus YLR268W, strain sec22, hits give low values 0.998 | S. cerevisiae deletion strains, locus YLR330W, strain CHS5, hits give low values 0.986 | S. cerevisiae deletion strains, locus YLR342W, strain FKS1 (second series), hits give low values 1.02 | S. cerevisiae deletion strains, locus YLR371W, strain rom2, hits give low values 0.996 | S. cerevisiae deletion strains, locus YLR418C, strain cdc73, hits give low values 1.01 | S. cerevisiae deletion strains, locus YML016C, strain PPZ1, hits give low values 0.986 | S. cerevisiae deletion strains, locus YML032C, strain rad52, hits give low values 1 | S. cerevisiae deletion strains, locus YML124C, strain tub3, hits give low values 1 | S. cerevisiae deletion strains, locus YMR078C, strain ctf18, hits give low values 0.999 | S. cerevisiae deletion strains, locus YMR223W, strain ubp8, hits give low values 0.996 | S. cerevisiae deletion strains, locus YMR263W, strain SAP30, hits give low values 0.987 | S. cerevisiae deletion strains, locus YMR307W, strain GAS1, hits give low values 1.04 | S. cerevisiae deletion strains, locus YNL067W, strain RPL9B, hits give low values 0.982 | S. cerevisiae deletion strains, locus YNL128W, strain TEP1, hits give low values 0.951 | S. cerevisiae deletion strains, locus YNL153C, strain GIM3, hits give low values 0.985 | S. cerevisiae deletion strains, locus YNL233W, strain BNI4, hits give low values 0.997 | S. cerevisiae deletion strains, locus YNL250W, strain rad50, hits give low values 0.983 | S. cerevisiae deletion strains, locus YNL271C, strain bni1, hits give low values 1 | S. cerevisiae deletion strains, locus YNL298W, strain CLA4, hits give low values 1.01 | S. cerevisiae deletion strains, locus YNL307C, strain MCK1, hits give low values 1.01 | S. cerevisiae deletion strains, locus YNL322C, strain KRE1, hits give low values 0.977 | S. cerevisiae deletion strains, locus YNR052C, strain pop2, hits give low values 0.996 | S. cerevisiae deletion strains, locus YOL006C, strain TOP1, hits give low values 0.926 | S. cerevisiae deletion strains, locus YOL012C, strain htz1 0.854 | S. cerevisiae deletion strains, locus YOL147C, strain pex11, hits give low values 1.01 | S. cerevisiae deletion strains, locus YOR061W, strain CKA2, hits give low values 0.961 | S. cerevisiae deletion strains, locus YOR069W, strain VPS5, hits give low values 0.99 | S. cerevisiae deletion strains, locus YOR136W, strain idh2, hits give low values 0.993 | S. cerevisiae deletion strains, locus YOR144C, strain elg1, hits give low values 0.997 | S. cerevisiae deletion strains, locus YOR184W, strain ser1, hits give low values 1.01 | S. cerevisiae deletion strains, locus YOR316C, strain cot1, hits give low values 0.981 | S. cerevisiae deletion strains, locus YPL055C, strain LGE1, hits give low values 0.975 | S. cerevisiae deletion strains, locus YPL241C, strain CIN2, hits give low values 0.993 | S. cerevisiae deletion strains, locus YPR119W, strain clb2, hits give low values 1 | S. cerevisiae deletion strains, locus YPR141C, strain kar3, hits give low values 0.991 | S. cerevisiae deletion strains, locus YPR163C, strain tif3, hits give low values 1.01 | S. cerevisiae deletion strains, locus YPR167C, strain met16, hits give low values 0.995 | S. cerevisiae deletion strains, strain wtn01, hits give low values 1 | S. cerevisiae strains, strain wild type, hits give low values 0.985
